The nature of assay [1]: U-118MG Cancer Cell Toxicity qHTS against the NCATS CANVASS Library (AID 1347351). The method, boiled down: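 Viability read-out: CellTiter-Glo luminescence after 72 h compound exposure at 37 °C/5% CO2. Cells plated at 1000/well, 4 h pre-incubation; 11-point titration. Bortezomib served as control.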
Assay [2] can be described thus: HPAF-II 24hr Apoptosis Induction qHTS against the NCATS CANVASS Library (AID 1347356). The essentials:
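Luminescent caspase-3/7 signal (DEVD substrate, Caspase-Glo) served as read-out, taken 15 min after reagent addition to HPAF-II cells exposed 24 h to compounds.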

A short description of assay [3]: HEK293 18hr Apoptosis Induction qHTS against the NCATS CANVASS Library (AID 1347357). The method, boiled down:
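Caspase-3/7 luminescence (DEVD substrate, Caspase-Glo) after 18 h compound exposure of HEK293 cells, 500 cells/well; 11-point series; doxorubicin titration as control.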

Assay [4] is described as follows: HPAF-II 18hr Apoptosis Induction qHTS against the NCATS CANVASS Library (AID 1347360). The method, boiled down: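 Caspase-Glo 3/7 luminescence (DEVD substrate) after 15 min RT; HPAF-II, 500 cells/well, 18 h compound exposure at 37 degrees C, qHTS series; doxorubicin control 0.1nM - 4uM.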
Assay [5] can be described thus: HEK293 12hr Apoptosis Induction qHTS against the NCATS CANVASS Library (AID 1347361). The method, boiled down:
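500 HEK293 cells/well; cpds pin-transferred, 11-pt conc series; 12 h, 37 degrees C/5% CO2; Caspase-Glo 3/7 added, 15 min RT dark; luminescence.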

Assay [6] relates to NAD(P)H diaphorase (Clostridium kluyveri). As to the kind of experiment: Diaphorse counterscreen qHTS: Assay Interference Panel against the NCATS CANVASS Library (AID 1347362). Note: potency is the fitted concentration of half-maximal effect. The method, boiled down: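 Clostridium kluyveri diaphorase in PBS with 0.01% Tween-20 was preincubated 15 min at room temperature in the dark with compounds (11-point series). Resorufin fluorescence (ex 525/20, em 598/25) was read 5 min after adding resazurin/NADH.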

Assay [7] can be described thus: KB-3-1 Cancer Cell Toxicity qHTS against the NCATS CANVASS Library (AID 1347366). Note: nearly all actives have a fitted effect of over 75% in size. The method, boiled down: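 500 KB-3-1 cells/well; compounds pin-transferred, 11-pnt series; 72 hr, 37C/5% CO2; CellTiter-Glo, 10 min RT; luminescence read-out.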
Assay [8] in a line: MCF7 Cancer Cell Toxicity qHTS against the NCATS CANVASS Library (AID 1347369). The essentials: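 Luminescent ATP signal (CellTiterGlo) served as the cytotoxicity read-out after MCF7 breast cancer cells had been incubated 72 hr at 37C with natural products in an 11-point titration.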
Assay [9] can be described thus: qHTS for ATAD5 Antagonist screened against the NCATS CANVASS Library (AID 1347370).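 Note: HEK293T cells carrying an ATAD5 luciferase reporter co-treated with 10 µM 5-fluorouridine; series mostly up to about 46 µM; nearly all actives have a fitted effect of over 65% in size.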 The essentials:
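HEK293T cells with stably integrated ATAD5-luciferase reporter, 2000/well, 5 h attachment; compounds plus 10 µM 5-fluorouridine, 16 h at 37 °C. Luciferase luminescence read, with CellTiter-Fluor viability read first.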

A short description of assay [10]: J3T Cancer Cell Toxicity qHTS against the NCATS CANVASS Library (AID 1347371).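 Note: J3T is a canine glioma cancer cell line seeded at 500 cells per well; series mostly up to about 46 µM.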 The method, boiled down: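 Cells plated at 500 per well, compounds pin-transferred, plates incubated 72 hr at 37C, then CellTiterGlo added and luminescence read to measure ATP content.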
Assay [11] addresses Nuclear receptor subfamily 1 group I member 3 (Homo sapiens) (UniProt Q14994). Description: qHTS for Constitutive Androstane Receptor (CAR) Antagonist screened against the NCATS CANVASS Library (AID 1347372).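 Note: cells stimulated with 50 nM CITCO agonist so inhibition reflects antagonism; series mostly up to about 46 µM.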 The essentials: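 HepG2 cells stably carrying hCAR and a CYP2B6-2.2kb luciferase reporter were exposed to compounds plus 50 nM CITCO for 24hr at 37C. CAR activity was read by ONE-Glo luminescence, with viability measured first by CellTiter-Fluor.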

Assay [12] shares this target. As to the kind of experiment: qHTS for Constitutive Androstane Receptor (CAR) Agonist screened against the NCATS CANVASS Library (AID 1347373).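 Note: every well also contained 1.5 µM PK11195 alongside the test compound.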 The essentials:
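HepG2-hCAR-CYP2B6 cells, 2500/well, attached 4hr; cpd + PK11195 1.5uM final; 24hr 37C 5% CO2. CellTiter-Fluor viability read, then ONE-Glo luminescence for CAR activation.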

Assay [13] in a line: 10-beta competent E. coli microbial cell viability qHTS against the NCATS CANVASS Library (AID 1347376). Note: series mostly up to about 46 µM. The essentials: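 E. coli 10-beta, 0.2 OD; cpds 11-pt; o/n 37C, 5% CO2; BacTiter-Glo 20 min RT; luminescence (ATP) = viable cells. Daunomycin ctrl.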
Assay [14] is described as follows: qHTS for Inflammasome Signaling Inhibitors: IL-1-beta AlphaLISA screen against the NCATS CANVASS Library (AID 1347379).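 Note: human THP-1 cells primed with LPS then triggered with ATP.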 The method, boiled down:
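THP-1 cells pretreated 1 hr with compound (up to 57.5 uM final), then stimulated with LPS (250 ng/mL final) and ATP (1.25 mM final). Secreted IL-1B measured by AlphaLISA after 16 hr; glyburide as positive control.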

Assay [15] in a line: Cytotoxicity qHTS for assessment of Hepg2 cells membrane integrity screened against the NCATS CANVASS Library (AID 1347387). The essentials: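 qHTS, 11-pt conc. series, 0.59 nM - 46 uM final; HepG2 2000 cells/well, overnight attachment; 5 hr compound exposure 37C/5% CO2; CytoTox-ONE, 10 min RT; fluorescence ex560/em590 = LDH from damaged membranes.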
Assay [16] is described as follows: Secretion counterscreen for inhibitors of the SERCaMP assay screened against the NCATS CANVASS Library (AID 1347390).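 Note: light from luciferase secreted into medium read as a measure of general secretion; series mostly up to about 77 µM.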 The method, boiled down:
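Luminescence from constitutively secreted GLuc in SH-SY5Y-GLuc STOP cells, read after coelenterazine addition, served as read-out. Compounds tested 0.001 - 77 uM for 20 h at 37C; Brefeldin A as positive control.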

A short description of assay [17]: Vero-766 cells viability qHTS against the NCATS CANVASS Library: Counterscreen for Zika virus inhibition assay (AID 1347394). Note: nearly all actives have a fitted effect of over 60% in size. Note: potency is the fitted concentration of half-maximal effect. The method, boiled down: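 CellTiter-Glo luminescence, lower signal indicating cytotoxicity. Vero 766 cells without Zika virus, 1000 cells/well, plated overnight, then treated 72 h at 37C across an 11-point series.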
A short description of assay [18]: Viability qHTS for inhibitors of the SERCaMP assay screened against the NCATS CANVASS Library (AID 1347400). Note: nearly all actives have a fitted effect of over 70% in size. Note: potency is the fitted concentration of half-maximal effect. The essentials: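 SH-SY5Y SERCaMP MJH297 cells, 1000/well; 4 h settle, 37C/5% CO2; pin-transferred cpds; 48 h; CellTiter-Glo lum. Pos ctrl bortezomib 0.0001 - 4.6 uM.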
A short description of assay [19]: Redox Reaction Profiling qHTS: Assay Interference Panel against the NCATS CANVASS Library (AID 1347401). Note: potency is the fitted concentration of half-maximal effect. The essentials: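 Resazurin (5 uM) conversion to resorufin measured with 200 uM DTT in 50 mM HEPES pH 7.3, 50 mM NaCl. Compounds tested in 11-point qHTS series. Fluorescence (ex 525/em 598 nm) read before and after 15 min dark incubation.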
The nature of assay [20]: qHTS for H2AX Agonists against the NCATS CANVASS Library (AID 1347378). The essentials:
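TR-FRET readout (ex 320 nm, em 665/620 nm ratio) of phospho-H2AX (S139) in CHO-K1 lysates. Cells treated 3 hr at 37C with compound titration, 0.76% DMSO; lysis 30 min, antibody detection 24 hr at RT.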

The structures appear in SMILES notation. Inconclusive results are not listed. A number with no mark means an inactive call. Active and inactive are the calls of the source. Calls come from the whole dose curve; as a rule, active = well fitted curve in the direction sought with a large enough effect; inconclusive = small, poorly fitted or top-dose-only effect, or another doubt; inactive = no such curve, though single readings can be large; an effect the other way counts as inactive or inconclusive.

Nuclear receptor subfamily 1 group I member 3 (Homo sapiens), sequence (Q14994 whole entry, looked up): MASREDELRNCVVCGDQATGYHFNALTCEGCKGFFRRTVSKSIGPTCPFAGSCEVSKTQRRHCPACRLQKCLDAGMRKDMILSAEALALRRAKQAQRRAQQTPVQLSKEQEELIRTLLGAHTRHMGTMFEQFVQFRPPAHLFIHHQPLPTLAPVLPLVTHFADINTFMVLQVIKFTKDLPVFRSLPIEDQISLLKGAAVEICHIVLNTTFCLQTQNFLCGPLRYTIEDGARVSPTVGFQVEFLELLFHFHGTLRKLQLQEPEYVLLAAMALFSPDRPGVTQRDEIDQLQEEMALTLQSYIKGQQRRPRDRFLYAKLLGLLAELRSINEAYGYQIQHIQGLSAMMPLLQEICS

`C[n+]1cc2cc(C(N)=O)[nH]c3c(=N)c(Cl)c(N)c1c23`: the Potency entry in [1], in assay [3], in [4], in assay [7], in [8] and in [9] was “inactive” throughout. The Potency entry in assay [10], in assay [11], in [12], in assay [14], in [16] and in assay [17] was “inactive” each time. The molecule was classed as inactive in assay [2], in [5], in [13] and in assay [15]. Besides, the values for the Potency in assay [6], in assay [18] and in [19] were 15.3 µM (active), 42.8 µM (active) and 1.92 µM (active), respectively.
As for `COC12OC1(C13OC1(OC)C(=O)c1cc4cc(C)oc(=O)c4c(O)c1C3O)C(O)c1c(cc3cc(C)oc(=O)c3c1O)C2=O` (configuration not stated), the Potency entry in [1], in assay [3], in assay [4], in assay [6], in assay [7] and in assay [8] was “inactive” each time. Moreover, the Potency entry in assay [9], in [10], in [11], in [12], in assay [20] and in assay [14] was “inactive” in each case. The Potency result in [16] and in assay [18] was “inactive” in each case. Also, the outcome in assay [2], in assay [5], in assay [13] and in assay [15] was inactive. Also, the Potency in [17] is 23.4 µM (active).
Turning to `CC(C)[C@]12CC[C@@]3(C)[C@H](C)CC[C@H](O)[C@@]3(CC1)c1cc3c(cc12)[nH]c1ccccc13`, the Potency entry in assay [1], in [3], in assay [4], in assay [6], in assay [7] and in assay [8] was “inactive” throughout. In addition, the Potency entry in assay [9], in assay [10], in assay [11], in assay [12], in assay [20] and in [14] was “inactive” each time. Also, the Potency result in assay [16], in assay [18] and in assay [19] was “inactive” throughout. Besides, the outcome in assay [2], in assay [5], in [13] and in assay [15] was inactive.
With `CCC(=O)N[C@@H](C[C@H](C)C(Cl)(Cl)Cl)C(=O)N1C(=O)C=C(OC)[C@@H]1CC(C)C`, the Potency entry in assay [1], in assay [3], in assay [4], in assay [6], in [7] and in [9] was “inactive” each time. Besides, the Potency entry in [10], in assay [12], in assay [20], in assay [14], in assay [16] and in [17] was “inactive” each time. The Potency entry in assay [18] and in assay [19] was “inactive” in each case. The result in [2], in assay [5], in assay [13] and in [15] was inactive.
`C=C1CC[C@@H](O[C@H]2C[C@@](O)([C@H](C)NC(=O)c3[nH]c(C)c(Cl)c3Cl)[C@H](O)[C@@H](C)O2)[C@@H]2C=C[C@H](C)C(/C(O)=C3/C(=O)[C@H](C(C)C)N([C@@H]4O[C@H](C)[C@H](OC(N)=O)[C@H](OC(C)=O)[C@@H]4OC)C3=O)[C@@H]12` (some centres not stated): the Potency result in [1], in [3], in assay [4], in assay [6], in [7] and in assay [8] was “inactive” each time. The Potency result in [9], in assay [10], in assay [11], in assay [12], in assay [20] and in [14] was “inactive” throughout. For the same molecule, the Potency entry in assay [16], in assay [17] and in assay [18] was “inactive” throughout. In addition, the result in [2], in assay [5], in [13] and in assay [15] was inactive.
Turning to `CC(=O)O[C@H]1c2ccccc2-c2c3c(cc4c2[C@@H]1N(C(C)=O)CC4)OCO3`, the Potency result in [1], in assay [3], in assay [4], in [6], in assay [7] and in [8] was “inactive” in each case. For the same molecule, the Potency entry in assay [9], in [10], in [11], in [12], in assay [20] and in assay [14] was “inactive” each time. The Potency result in assay [16] and in [19] was “inactive” throughout. Moreover, the molecule was classed as inactive in assay [2], in assay [5], in assay [13] and in [15].

The values above are taken from PubChem BioAssay (NCATS).
